Experimental data from PubChem BioAssay (EPA / NIEHS).
Results filed as inconclusive are left out. The source made the active and inactive calls. How the source made its calls, unless noted: active means hit-call score of the fitted dose curve at least 0.9, where 1 is the maximum; inconclusive means response in the unintended direction; inactive means score below 0.9.

What was measured:
[1] = test system: Sodium/Iodide Symporter (NIS), SLC5A5 (gene 6528); experiment: CPHEA_Stoker_NIS_Inhibition_RAIU: CPHEA's Radioactive Iodide Uptake (RAIU) Assay for Sodium/Iodide Symporter (NIS) Inhibition, Stoker and Laws Labs (AID 2283841)
In short: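 Iodide uptake read as CPM of intracellular 125I (final 329 pM) after 2 h room-temperature exposure in HEPES-buffered HBSS, pH 7.4. Human NIS-expressing HEK293T cells; six concentrations 0.001–100 uM, 0.5% DMSO, normalised to DMSO wells.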

[2] = CPHEA_Stoker_NIS_Cytotoxicity: Cytotoxicity Assessment for CPHEA's Radioactive Iodide Uptake (RAIU) Assay for Sodium/Iodide Symporter (NIS) Inhibition, Stoker and Laws Labs (AID 2283897)
In short: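 CellTiter-Glo ATP luminescence gauged viability in HEK293T cells expressing human NIS after 2 h chemical exposure. Concentrations ran 0.001–100 uM in 0.5% DMSO; DMSO served as baseline for the loss-of-signal fit.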

PGR (gene 5241) [3] = target: PGR (gene 5241) (UniProt P06401); experiment: TOX21_PR_BLA_Followup_Antagonist_ratio: Tox21 HEK293 Progesterone Receptor (PR) Antagonism Beta-lactamase Follow-Up Assay, Ratio (AID 2283934)
PGR (gene 5241), sequence (P06401 whole entry, looked up): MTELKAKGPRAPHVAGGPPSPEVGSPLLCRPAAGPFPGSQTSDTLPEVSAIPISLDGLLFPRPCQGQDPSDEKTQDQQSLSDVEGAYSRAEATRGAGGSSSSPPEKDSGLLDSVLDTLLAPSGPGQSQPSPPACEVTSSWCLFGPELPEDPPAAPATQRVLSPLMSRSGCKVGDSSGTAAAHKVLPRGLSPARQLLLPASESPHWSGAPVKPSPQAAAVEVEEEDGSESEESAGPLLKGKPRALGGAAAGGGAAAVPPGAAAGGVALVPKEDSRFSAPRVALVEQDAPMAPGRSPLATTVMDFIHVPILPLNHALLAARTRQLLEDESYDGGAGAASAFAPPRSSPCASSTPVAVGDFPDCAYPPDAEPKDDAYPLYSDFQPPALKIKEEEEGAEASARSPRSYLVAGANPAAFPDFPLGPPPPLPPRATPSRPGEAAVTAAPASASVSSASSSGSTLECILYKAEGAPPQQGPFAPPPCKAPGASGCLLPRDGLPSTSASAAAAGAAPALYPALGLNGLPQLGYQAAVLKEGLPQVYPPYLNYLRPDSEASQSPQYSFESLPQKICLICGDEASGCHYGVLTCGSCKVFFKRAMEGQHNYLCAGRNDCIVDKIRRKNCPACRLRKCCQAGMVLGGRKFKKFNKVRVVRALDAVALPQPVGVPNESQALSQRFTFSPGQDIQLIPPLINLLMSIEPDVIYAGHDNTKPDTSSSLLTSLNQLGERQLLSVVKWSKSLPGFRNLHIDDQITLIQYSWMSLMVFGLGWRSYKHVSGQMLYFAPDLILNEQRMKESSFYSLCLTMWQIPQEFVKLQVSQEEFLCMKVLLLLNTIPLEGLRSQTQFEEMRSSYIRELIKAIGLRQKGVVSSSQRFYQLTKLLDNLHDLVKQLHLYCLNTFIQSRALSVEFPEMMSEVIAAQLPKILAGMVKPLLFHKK
In short: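 PR-UAS-bla HEK293T cells, 3,000/well in 2% charcoal-stripped FBS, given compound plus 1nM R5020 agonist for 16 hr at 37C. Beta-lactamase FRET substrate 2 hours, ratio cleaved/uncleaved fluorescence; viability by CellTiter-Glo in same wells.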

[4] = TOX21_PR_BLA_Followup_Agonist_viability: Viability Assessment in the Tox21 HEK293 Progesterone Receptor (PR) Agonism Beta-lactamase Follow-Up Assay (AID 2283935);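 further: signal loss means lower viability so actives are cytotoxic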
In short: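 PR-UAS-bla HEK293T cells in 2% charcoal-stripped FBS medium, plated 6 hr before compound addition, exposed 16 hr at 37C. Viability read by CellTiter-Glo ATP luminescence after 30 min at room temperature, in the same wells as the beta-lactamase readout.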

[5] = TOX21_PR_BLA_Followup_Antagonist_viability: Viability Assessment in the Tox21 HEK293 Progesterone Receptor (PR) Antagonism Beta-lactamase Follow-Up Assay (AID 2283936);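 further: hits lower the luminescence signal meaning cytotoxicity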
In short: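 PR-UAS-bla HEK293T cells (3,000/well, 2% charcoal-stripped FBS) given compound plus R5020 agonist, 16 h at 37C. CellTiter-Glo added after bla read, 30 min at room temperature; luminescence loss indicates cytotoxicity.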

PGR (gene 5241) [6] = target: PGR (gene 5241) (UniProt P06401); experiment: TOX21_PR_LUC_Followup_Antagonist: Tox21 HEK293 Progesterone Receptor (PR) Antagonism Luciferase Follow-Up Assay (AID 2283938);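 further: curve fitted upward as signal gain over DMSO baseline despite antagonist label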
In short: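 Luciferase reporter in HEK293-PR-A-luc cells: 16 h compound treatment at 37C, ONE-Glo luminescence detection, DMSO as negative control and baseline.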

[7] = TOX21_PR_LUC_Followup_Antagonist_viability: Viability Assessment in the Tox21 HEK293 Progesterone Receptor (PR) Antagonism Luciferase Follow-Up Assay (AID 2283940)
In short: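 HEK293-PR-A-luc cells kept in charcoal-stripped FBS medium were plated 5 h before compound addition, then exposed 16 h at 37C; viability read as cellular ATP by luciferase luminescence, loss of signal indicating cytotoxicity.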

[8] = TOX21_PR_LUC_Followup_Agonist_viability: Viability Assessment in the Tox21 HEK293 Progesterone Receptor (PR) Agonism Luciferase Follow-Up Assay (AID 2283941);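 further: loss of signal means cytotoxicity so actives lower viability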
In short: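 HEK293-PR-A-luc cells, kept in 10% charcoal-stripped FBS medium, were treated with compounds for 16 h at 37C. Viability read as cellular ATP by luciferase-coupled luminescence; loss of signal indicates cytotoxicity.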

PGR (gene 5241) [9] = target: PGR (gene 5241) (UniProt P06401); experiment: TOX21_PR_BLA_Followup_Agonist_ratio: Tox21 HEK293 Progesterone Receptor (PR) Agonism Beta-lactamase Follow-Up Assay, Ratio (AID 2283933)
In short: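 PR-UAS-bla HEK293T cells in medium with 2% charcoal-stripped FBS were dosed after 6 h plating and incubated 16 h at 37C. LiveBLAzer FRET substrate was added for 2 h at room temperature. Cleaved/uncleaved substrate ratio fitted against DMSO; CellTiter-Glo viability run in the same wells.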

PGR (gene 5241) [10] = target: PGR (gene 5241) (UniProt P06401); experiment: TOX21_PR_LUC_Followup_Agonist: Tox21 HEK293 Progesterone Receptor (PR) Agonism Luciferase Follow-Up Assay (AID 2283937; active means hit-call score of the fitted dose curve at least 0.9, where 1 is the maximum; inactive means score below 0.9)
In short: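 HEK293-PR-A-luc cells, conditioned 5 days in 10% charcoal-stripped FBS medium, seeded 3,000/well for 5 h, then compound-treated 16 h at 37C. ONE-Glo luminescence read after 30 min at room temperature; gain of signal versus DMSO.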

[11] = CEETOX_H295R_11DCORT_noMTC: CeeTox H295R High-throughput Steroidogenesis Assay for 11-Deoxycortisol (11DCORT), maximum tolerated concentration (MTC) filtered results only (AID 2283911; active means hit-call score of the fitted dose curve at least 0.9, where 1 is the maximum; inactive means score below 0.9); settings: actives raise or lower the signal
In short: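 Forskolin-primed (10 uM, 48 h) H295R adrenal cells are dosed for 48 h at 0.1% DMSO; medium 11-deoxycortisol is quantified by LC-MS/MS against a 7-point standard curve, with activity fitted in both directions versus DMSO.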

[12] = CEETOX_H295R_OHPREG_noMTC: CeeTox H295R High-throughput Steroidogenesis Assay for OH-Pregnenolone (OHPREG), maximum tolerated concentration (MTC) filtered results only (AID 2283912; active means hit-call score of the fitted dose curve at least 0.9, where 1 is the maximum; inactive means score below 0.9); settings: actives raise or lower the signal
In short: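 Steroidogenesis in H295R cells (OECD 456, modified): after 48 h forskolin priming and 48 h chemical treatment, secreted 17alpha-hydroxypregnenolone is measured by HPLC-MS/MS. Activity is fitted in both directions against DMSO; concentrations are not filtered by MTT-based MTC.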

[13] = CEETOX_H295R_OHPROG_noMTC: CeeTox H295R High-throughput Steroidogenesis Assay for OH-Progesterone (OHPROG), maximum tolerated concentration (MTC) filtered results only (AID 2283914; active means hit-call score of the fitted dose curve at least 0.9, where 1 is the maximum; inactive means score below 0.9); settings: actives raise or lower the signal
In short: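 Forskolin 10 uM, 48 h prestim → test cmpd in DMSO (0.1% final), 48 h → medium MTBE extraction → LC-MS/MS quant of 17alpha-OH-progesterone. Bidirectional fit vs DMSO; no MTT-based MTC filtering.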

[14] = CEETOX_H295R_CORTISOL_noMTC: CeeTox H295R High-throughput Steroidogenesis Assay for Cortisol, maximum tolerated concentration (MTC) filtered results only (AID 2283916; active means hit-call score of the fitted dose curve at least 0.9, where 1 is the maximum; inactive means score below 0.9); settings: actives raise or lower the signal
In short: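 Cortisol secretion measured by LC-MS/MS after 48 h chemical treatment (final 0.1% DMSO) of forskolin-primed (10 uM, 48 h) H295R cells; gain or loss fitted relative to DMSO, without maximum-tolerated-concentration filtering.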

[15] = CEETOX_H295R_CORTIC_noMTC: CeeTox H295R High-throughput Steroidogenesis Assay for Corticosterone (CORTIC), maximum tolerated concentration (MTC) filtered results only (AID 2283917; active means hit-call score of the fitted dose curve at least 0.9, where 1 is the maximum; inactive means score below 0.9); settings: actives raise or lower the signal
In short: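 Following OECD 456 with minor changes, H295R cultures received 10 uM forskolin for 48 h, then test chemical at 0.1% DMSO for 48 h. Media steroids were extracted and measured by LC-MS/MS.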

[16] = CEETOX_H295R_DOC_noMTC: CeeTox H295R High-throughput Steroidogenesis Assay for DOC, maximum tolerated concentration (MTC) filtered results only (AID 2283918; active means hit-call score of the fitted dose curve at least 0.9, where 1 is the maximum; inactive means score below 0.9); settings: actives raise or lower the signal
In short: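 11-Deoxycorticosterone secreted by human adrenal H295R cells quantified by HPLC-MS/MS after 48 h chemical exposure (0.1% DMSO), following 48 h 10 uM forskolin prestimulation. Concentrations not filtered by MTT-derived MTC; bidirectional fitting.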

[17] = target: Thyroid hormone receptor alpha (Rattus norvegicus) + Thyroid hormone receptor beta (Rattus norvegicus) (UniProt P18113+P63059); experiment: TOX21_TR_LUC_GH3_Agonist_Followup: Tox21 GH3 Thyroid Hormone Receptor Agonism Luciferase Follow-Up Assay (AID 2283939)
Thyroid hormone receptor alpha (Rattus norvegicus) + Thyroid hormone receptor beta (Rattus norvegicus), sequence (P63059 whole entry, looked up): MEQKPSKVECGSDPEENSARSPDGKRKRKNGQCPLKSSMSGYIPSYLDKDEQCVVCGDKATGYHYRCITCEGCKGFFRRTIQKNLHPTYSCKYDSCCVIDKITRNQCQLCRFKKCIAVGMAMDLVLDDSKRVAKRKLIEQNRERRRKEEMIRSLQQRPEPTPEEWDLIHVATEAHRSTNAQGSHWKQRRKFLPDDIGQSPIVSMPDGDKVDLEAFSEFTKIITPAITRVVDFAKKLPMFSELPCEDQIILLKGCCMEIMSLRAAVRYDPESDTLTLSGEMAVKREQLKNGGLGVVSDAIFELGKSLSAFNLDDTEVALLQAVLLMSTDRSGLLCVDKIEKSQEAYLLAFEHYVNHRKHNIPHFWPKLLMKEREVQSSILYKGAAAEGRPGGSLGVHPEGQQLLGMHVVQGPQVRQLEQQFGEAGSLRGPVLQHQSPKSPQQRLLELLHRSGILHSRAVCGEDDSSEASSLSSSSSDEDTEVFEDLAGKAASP
Thyroid hormone receptor alpha (Rattus norvegicus) + Thyroid hormone receptor beta (Rattus norvegicus), sequence (P18113 whole entry, looked up): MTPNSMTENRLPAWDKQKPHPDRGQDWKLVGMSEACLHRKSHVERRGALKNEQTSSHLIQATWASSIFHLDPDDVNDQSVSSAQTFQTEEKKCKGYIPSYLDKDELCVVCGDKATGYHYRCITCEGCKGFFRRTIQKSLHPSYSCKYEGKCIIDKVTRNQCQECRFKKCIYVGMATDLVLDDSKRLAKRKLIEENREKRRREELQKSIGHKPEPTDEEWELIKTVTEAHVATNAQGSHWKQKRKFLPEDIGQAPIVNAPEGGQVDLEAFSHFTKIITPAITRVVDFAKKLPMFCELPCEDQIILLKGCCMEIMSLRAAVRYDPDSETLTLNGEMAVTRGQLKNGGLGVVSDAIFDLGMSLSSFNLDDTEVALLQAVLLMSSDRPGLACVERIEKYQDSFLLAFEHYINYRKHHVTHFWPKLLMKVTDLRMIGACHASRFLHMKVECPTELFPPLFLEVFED
In short: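 Rat GH3 cells (1,500/well) in serum-free assay medium, treated with 15-point series, 92 uM to 5 nM final, for 24 h at 37C. Luciferase via ONE-Glo luminescence; gain of signal fitted against DMSO, T3 positive control.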

[18] = CEETOX_H295R_PROG_noMTC: CeeTox H295R High-throughput Steroidogenesis Assay for Progesterone (PROG), maximum tolerated concentration (MTC) filtered results only (AID 2283920; active means hit-call score of the fitted dose curve at least 0.9, where 1 is the maximum; inactive means score below 0.9); settings: actives raise or lower the signal
In short: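 H295R cells; forskolin 10 uM x 48 h prestim; test cpd 48 h, 0.1% DMSO final; media progesterone via LC-MS/MS; bidirectional fit vs DMSO; no MTT-based MTC filter applied.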

Measured: AC50

Oc1ccc2c(c1)OC[C@@H](N1CCC(O)(c3ccc(F)cc3)CC1)[C@H]2O
inactive: [1] | [2] | PGR (gene 5241) [3] | [4] | [5] | PGR (gene 5241) [6] | [7] | [8]

Nc1ccccc1N
inactive: [1] | [2]

CCOc1ccc2c(c1)C(C)=CC(C)(C)N2
inactive: PGR (gene 5241) [9] | PGR (gene 5241) [3] | [4] | [5] | PGR (gene 5241) [10] | PGR (gene 5241) [6] | [8]

O=C(OCCCCCOC(=O)c1ccccc1)c1ccccc1
inactive: [2] | [11] | [12] | [13] | [14] | [15] | [16]

Oc1ccc2ccccc2c1N=Nc1ccccc1
inactive: [1] | [2] | PGR (gene 5241) [3] | [4] | [5] | [7]

CCCCC(CC)COC(=O)CC(C(=O)OCC(CC)CCCC)S(=O)(=O)O (stereo unspecified)
inactive: [1] | [2]

CCCCCCCCCCC
inactive: [17]

FC(F)(F)C(F)(F)C(F)(F)C(F)(F)C(F)(F)C(F)(F)CCI
inactive: [1] | [2]

COc1ccc(S(=O)(=O)N2C(=O)[C@@](c3ccccc3OC)(N3C[C@H](O)C[C@H]3C(=O)N(C)C)c3cc(Cl)ccc32)c(OC)c1
inactive: [1] | [2]

CC(C)(C)c1cc(O)c(C(C)(C)C)cc1O
inactive: [1] | [2]

C=CCOC(=O)c1ccccc1C(=O)OCC=C
inactive: [12] | [13] | [18]

CCc1c(C(=O)NN2CCCCC2)nn(-c2ccc(Cl)cc2Cl)c1-c1ccc(Br)cc1
inactive: [2] | PGR (gene 5241) [9] | [4] | [5] | PGR (gene 5241) [10] | PGR (gene 5241) [6] | [7]
active: PGR (gene 5241) [3] 25.5 µM

O=C(N[C@@H](Cc1ccccc1)[C@@H](O)C(=O)N1C[C@@H](O)[C@@H](O)C1)c1cc2cc(Cl)ccc2[nH]1
inactive: [2]
